# PubChem BioAssay (EPA / NIEHS)
# The source made the active and inactive calls. Rule for the calls: active = hit-call score of the fitted dose curve at least 0.9, where 1 is the maximum; inactive = score below 0.9.
# Assays:
# Details in all cases: mRNA level, 48 h; actives raise or lower the signal
# [1] = read-out: CYP2C9 (gene 1559); test: LTEA_HepaRG_CYP2C9: Life Technologies and Expression Analysis (LTEA) Assay for CYP2C9 using HepaRG (AID 2283484)
# Procedure, shortened: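 Differentiated human HepaRG cells in serum-free induction medium were exposed 48 h to chemicals in 8-point half-log series from 100 uM (0.5% DMSO), in duplicate. CYP2C9 mRNA was measured by qRT-PCR, normalized to ACTB/GAPDH/POLR2A, with bidirectional fitting versus DMSO.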
# [2] = read-out: CYP2E1 (gene 1571); test: LTEA_HepaRG_CYP2E1: Life Technologies and Expression Analysis (LTEA) Assay for CYP2E1 using HepaRG (AID 2283485)
# Procedure, shortened: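 Human liver line HepaRG, plated 48 h, then serum-free induction medium + chemical x 48 h; 8-pt CRC from 100 uM, half-log, 0.5% DMSO, n=2. Readout: CYP2E1 mRNA qRT-PCR vs ACTB/GAPDH/POLR2A; bidirectional fit vs DMSO.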
# [3] = read-out: CYP4A11 (gene 1579); test: LTEA_HepaRG_CYP4A11: Life Technologies and Expression Analysis (LTEA) Assay for CYP4A11 using HepaRG (AID 2283486)
# Procedure, shortened: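 Differentiated HepaRG cells, serum-free induction medium, exposed 48 h in duplicate to 8-point half-log series from 100 uM in 0.5% DMSO. CYP4A11 mRNA measured by qRT-PCR, normalized to ACTB, GAPDH, POLR2A; bidirectional fit versus DMSO.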
# [4] = read-out: DNA damage-inducible transcript 3 (DDIT3), DDIT3 (gene 1649); test: LTEA_HepaRG_DDIT3: Life Technologies and Expression Analysis (LTEA) Assay for DNA damage-inducible transcript 3 (DDIT3) using HepaRG (AID 2283488)
# Procedure, shortened: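 HepaRG plated 48 h, switched to serum-free induction medium, dosed 48 h (100 uM top, half-log, 8 pts, 0.5% DMSO, n=2); RNA isolated; DDIT3 by qRT-PCR; bidirectional curve fit vs DMSO.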
# [5] = read-out: Pro-epidermal growth factor (Homo sapiens) (UniProt P01133); test: LTEA_HepaRG_EGF: Life Technologies and Expression Analysis (LTEA) Assay for Epidermal growth factor (EGF) using HepaRG (AID 2283489)
# Procedure, shortened: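 Differentiated human HepaRG cells, plated 48 h then switched to serum-free induction medium, were exposed for 48 h to test chemicals (8-point half-log series, top 100 uM, 0.5% DMSO). EGF mRNA was quantified by qRT-PCR, normalized to ACTB, GAPDH, POLR2A.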
# [6] = read-out: Early growth response protein 1 (EGR1) transcription factor, EGR1 (gene 1958); test: LTEA_HepaRG_EGR1: Life Technologies and Expression Analysis (LTEA) Assay for Early growth response protein 1 (EGR1) transcription factor using HepaRG (AID 2283490)
# Procedure, shortened: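 Differentiated HepaRG cells in serum-free induction medium exposed 48 hours, duplicate, to 8 half-log concentrations up to 100 uM in 0.5% DMSO. EGR1 mRNA measured by TaqMan qRT-PCR, normalized to ACTB, GAPDH, POLR2A; bidirectional fit versus DMSO.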
# [7] = read-out: Ezrin (EZR), EZR (gene 7430); test: LTEA_HepaRG_EZR: Life Technologies and Expression Analysis (LTEA) Assay for Ezrin (EZR) using HepaRG (AID 2283491)
# Procedure, shortened: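 HepaRG, 48 h chemical exposure, 8-pt half-log series from 100 uM, 0.5% DMSO vehicle, duplicates. Read-out: EZR mRNA by TaqMan qRT-PCR (Fluidigm array), housekeeping-normalized; bidirectional curve fit vs DMSO baseline.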
# [8] = read-out: CYP3A5 (gene 1577); test: LTEA_HepaRG_CYP3A5: Life Technologies and Expression Analysis (LTEA) Assay for CYP3A5 using HepaRG (AID 2283493)
# Procedure, shortened: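 HepaRG plated 48 h, switched to serum-free induction medium, chemicals added 48 h (max 100 uM, half-log, 0.5% DMSO). RNA isolated; CYP3A5 by TaqMan qRT-PCR. Gain/loss vs DMSO.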
# [9] = read-out: Fatty Acid-Binding Protein 1 (FABP1), FABP1 (gene 2168); test: LTEA_HepaRG_FABP1: Life Technologies and Expression Analysis (LTEA) Assay for Fatty Acid-Binding Protein 1 (FABP1) using HepaRG (AID 2283494)
# Procedure, shortened: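 Differentiated human HepaRG cells exposed 48 h in serum-free induction medium to eight half-log concentrations up to 100 uM (0.5% DMSO), duplicate. FABP1 mRNA by qRT-PCR, normalised to ACTB, GAPDH, POLR2A; bidirectional fitting against DMSO.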
# [10] = read-out: Cytochrome P450 4A22 (Homo sapiens) (UniProt Q5TCH4); test: LTEA_HepaRG_CYP4A22: Life Technologies and Expression Analysis (LTEA) Assay for Cytochrome P450 4A22 (CYP4A22) using HepaRG (AID 2283495)
# Procedure, shortened: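 qRT-PCR of CYP4A22 mRNA (Fluidigm TaqMan, normalized to three housekeeping genes) after 48 h chemical exposure of HepaRG cells; 8-point half-log series, top 100 uM, 0.5% DMSO vehicle. Bidirectional curve fitting vs DMSO baseline.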
# [11] = read-out: Cytochrome P450 7A1 (Homo sapiens) (UniProt P22680); test: LTEA_HepaRG_CYP7A1: Life Technologies and Expression Analysis (LTEA) Assay for Cytochrome P450 7A1 (CYP7A1) using HepaRG (AID 2283496)
# Procedure, shortened: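 HepaRG cells plated 48 h, then switched to serum-free induction medium and exposed in duplicate for 48 h to 8-point half-log series from 100 uM in 0.5% DMSO. CYP7A1 mRNA by qRT-PCR (TaqMan), normalized to ACTB/GAPDH/POLR2A; bidirectional fit versus DMSO.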
# [12] = read-out: Glutathione S-Transferase (GSTA2), GSTA2 (gene 2939); test: LTEA_HepaRG_GSTA2: Life Technologies and Expression Analysis (LTEA) Assay for Glutathione S-Transferase (GSTA2) using HepaRG (AID 2283497)
# Procedure, shortened: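 Differentiated human HepaRG cells were exposed in duplicate for 48 h in serum-free induction medium, 8 points from 100 uM top in half-log steps, 0.5% DMSO. GSTA2 mRNA was measured by TaqMan qRT-PCR, normalized to ACTB, GAPDH and POLR2A; bidirectional fit versus DMSO.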
# [13] = read-out: Glutamate-cysteine ligase catalytic (GCLC), GCLC (gene 2729); test: LTEA_HepaRG_GCLC: Life Technologies and Expression Analysis (LTEA) Assay for Glutamate-cysteine ligase catalytic (GCLC) using HepaRG (AID 2283498)
# Procedure, shortened: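 Differentiated HepaRG cells exposed 48 h in serum-free induction medium, eight-point half-log series topping at 100 uM in 0.5% DMSO, duplicates. GCLC mRNA by qRT-PCR normalized to ACTB, GAPDH and POLR2A, fitted bidirectionally versus DMSO.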
# [14] = read-out: growth arrest and DNA damage 45 (GADD45G), GADD45G (gene 10912); test: LTEA_HepaRG_GADD45G: Life Technologies and Expression Analysis (LTEA) Assay for growth arrest and DNA damage 45 (GADD45G) using HepaRG (AID 2283499)
# Procedure, shortened: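 Differentiated human HepaRG cells in serum-free induction medium were exposed for 48 h to 8 half-log concentrations up to 100 uM in 0.5% DMSO, in duplicate. GADD45G mRNA was measured by TaqMan qRT-PCR, normalised to ACTB, GAPDH and POLR2A, and fitted bidirectionally against DMSO.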
# [15] = read-out: Glutamate-cysteine ligase regulatory (GCLM), GCLM (gene 2730); test: LTEA_HepaRG_GCLM: Life Technologies and Expression Analysis (LTEA) Assay for Glutamate-cysteine ligase regulatory (GCLM) using HepaRG (AID 2283500)
# Procedure, shortened: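 Cells were plated, cultured 48 h, switched to serum-free induction medium, then dosed in duplicate for 48 h at eight half-log concentrations up to 100 uM. RNA was then profiled by qRT-PCR; gain or loss versus DMSO was fitted.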
# [16] = read-out: Glutathione S-transferase M3 (GSTM3), GSTM3 (gene 2947); test: LTEA_HepaRG_GSTM3: Life Technologies and Expression Analysis (LTEA) Assay for Glutathione S-transferase M3 (GSTM3) using HepaRG (AID 2283501)
# Procedure, shortened: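 Differentiated HepaRG cells in serum-free induction medium were exposed in duplicate for 48 h to 8 half-log concentrations up to 100 uM in 0.5% DMSO. GSTM3 mRNA was measured by TaqMan qRT-PCR, normalized to ACTB/GAPDH/POLR2A, and fitted bidirectionally versus DMSO.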
# [17] = read-out: Heat shock 70 kDa protein 1 (HSPA1A), gene 3303; test: LTEA_HepaRG_HSPA1A: Life Technologies and Expression Analysis (LTEA) Assay for Heat shock 70 kDa protein 1 (HSPA1A) using HepaRG (AID 2283502)
# Procedure, shortened: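 Readout is HSPA1A transcript level by microfluidic qRT-PCR, normalized to three housekeeping genes and analysed for gain or loss of signal relative to 0.5% DMSO. Human HepaRG cultures received test chemicals for 48 h at up to 100 uM.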
# [18] = read-out: Hypoxia-inducible factor 1-alpha (Homo sapiens) (UniProt Q16665); test: LTEA_HepaRG_HIF1A: Life Technologies and Expression Analysis (LTEA) Assay for Hypoxia-inducible factor 1 (HIF1A) Trancription factor using HepaRG (AID 2283503)
# Procedure, shortened: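 Differentiated HepaRG cells in serum-free induction medium exposed 48 h, in duplicate, to 8-point half-log series from 100 uM in 0.5% DMSO. HIF1A mRNA measured by TaqMan qRT-PCR, normalized to ACTB/GAPDH/POLR2A, fitted bidirectionally versus DMSO.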
# [19] = read-out: Cytochrome P450 3A7 (Homo sapiens) (UniProt P24462); test: LTEA_HepaRG_CYP3A7: Life Technologies and Expression Analysis (LTEA) Assay for CYP3A7 using HepaRG (AID 2283492)
# Procedure, shortened: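 HepaRG cells plated 48 h, then dosed in serum-free induction medium for 48 h at 8 concentrations (top 100 uM, half-log steps, 0.5% DMSO). CYP3A7 mRNA by qRT-PCR, normalised to ACTB/GAPDH/POLR2A; bidirectional fit versus DMSO.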
# Hypoxia-inducible factor 1-alpha (Homo sapiens), sequence (Q16665 whole entry, looked up): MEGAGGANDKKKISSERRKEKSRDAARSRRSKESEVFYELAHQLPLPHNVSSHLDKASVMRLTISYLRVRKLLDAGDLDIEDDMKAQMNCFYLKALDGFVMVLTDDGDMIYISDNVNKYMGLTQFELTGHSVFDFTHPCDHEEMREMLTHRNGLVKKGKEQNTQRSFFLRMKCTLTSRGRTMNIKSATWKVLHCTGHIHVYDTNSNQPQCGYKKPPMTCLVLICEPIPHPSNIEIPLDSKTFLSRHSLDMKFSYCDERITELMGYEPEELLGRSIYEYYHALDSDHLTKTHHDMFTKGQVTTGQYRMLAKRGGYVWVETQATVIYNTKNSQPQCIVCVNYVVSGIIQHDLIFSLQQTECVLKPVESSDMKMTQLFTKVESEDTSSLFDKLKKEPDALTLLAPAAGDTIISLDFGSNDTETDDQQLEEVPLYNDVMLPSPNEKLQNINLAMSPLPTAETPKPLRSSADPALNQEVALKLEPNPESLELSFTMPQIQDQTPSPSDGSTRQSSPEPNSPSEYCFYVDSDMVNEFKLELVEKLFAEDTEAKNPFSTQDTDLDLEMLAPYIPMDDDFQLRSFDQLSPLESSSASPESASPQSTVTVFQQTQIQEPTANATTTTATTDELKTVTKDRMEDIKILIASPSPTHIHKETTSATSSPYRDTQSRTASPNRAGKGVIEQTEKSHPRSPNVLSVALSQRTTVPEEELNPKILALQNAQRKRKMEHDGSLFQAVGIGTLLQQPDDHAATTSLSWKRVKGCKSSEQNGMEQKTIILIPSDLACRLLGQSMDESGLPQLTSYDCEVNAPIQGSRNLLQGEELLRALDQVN
# Cytochrome P450 3A7 (Homo sapiens), sequence (P24462 whole entry, looked up): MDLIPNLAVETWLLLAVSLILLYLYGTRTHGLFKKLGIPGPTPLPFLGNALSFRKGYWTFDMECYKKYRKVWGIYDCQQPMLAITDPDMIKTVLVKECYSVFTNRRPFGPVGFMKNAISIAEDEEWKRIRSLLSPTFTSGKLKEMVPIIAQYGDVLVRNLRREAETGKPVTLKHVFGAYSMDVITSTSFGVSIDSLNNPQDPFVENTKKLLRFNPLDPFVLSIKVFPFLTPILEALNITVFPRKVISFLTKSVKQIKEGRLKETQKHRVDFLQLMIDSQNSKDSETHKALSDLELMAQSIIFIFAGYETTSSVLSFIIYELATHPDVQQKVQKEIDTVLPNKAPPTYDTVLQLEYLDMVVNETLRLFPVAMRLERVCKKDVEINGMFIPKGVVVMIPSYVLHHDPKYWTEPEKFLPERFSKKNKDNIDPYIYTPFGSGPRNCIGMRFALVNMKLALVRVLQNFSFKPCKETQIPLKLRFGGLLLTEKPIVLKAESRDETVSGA
compound,measurement,setting,value
O=C(O)Cn1c(=O)n(Cc2ccc(Br)cc2F)c(=O)c2ccc(Cl)cc21,outcome,[1],inactive
same,AC50,[2],25.8 µM (active)
same,outcome,[3],inactive
same,outcome,[4],inactive
same,outcome,[5],inactive
same,outcome,[6],inactive
same,outcome,[7],inactive
same,outcome,[8],inactive
same,outcome,[9],inactive
same,outcome,[10],inactive
same,outcome,[11],inactive
same,outcome,[12],inactive
same,outcome,[13],inactive
same,outcome,[14],inactive
same,outcome,[15],inactive
same,outcome,[16],inactive
same,outcome,[17],inactive
same,outcome,[18],inactive
O=C(O)Cc1cc(I)c(Oc2ccc(O)c(I)c2)c(I)c1,AC50,[1],79.5 µM (active)
same,AC50,[2],70.6 µM (active)
same,AC50,[3],74 µM (active)
same,AC50,[4],78.9 µM (active)
same,outcome,[5],inactive
same,outcome,[7],inactive
same,AC50,[19],0.0294 µM (active)
same,AC50,[8],0.0881 µM (active)
same,AC50,[9],89.8 µM (active)
same,AC50,[10],0.063 µM (active)
same,AC50,[11],56.8 µM (active)
same,AC50,[12],84.7 µM (active)
same,outcome,[13],inactive
same,AC50,[14],70.3 µM (active)
same,AC50,[15],79 µM (active)
same,outcome,[16],inactive
same,AC50,[17],79.7 µM (active)
CC(O)CC(C)(C)O (stereo not drawn),outcome,[1],inactive
same,outcome,[2],inactive
same,outcome,[3],inactive
same,outcome,[4],inactive
same,outcome,[5],inactive
same,outcome,[7],inactive
same,outcome,[19],inactive
same,outcome,[8],inactive
same,outcome,[9],inactive
same,outcome,[10],inactive
same,outcome,[11],inactive
same,outcome,[12],inactive
same,outcome,[13],inactive
same,outcome,[14],inactive
same,outcome,[15],inactive
same,outcome,[16],inactive
same,outcome,[17],inactive
same,outcome,[18],inactive
